Source: the supplement of paper PMC6555819

Assays:
Experiment in all cases: PBM binding z-score (relative to random genomic background probes); higher = stronger binding; sequences stand for … in GC…GCGATTGACAGCGTAGAATGAAGG
[1] = system: FXR:RXRa (NR concentration 270 nM, RXRa partner concentration 90 nM)
Procedure, shortened: (§1)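 Ligand-free nuclear receptor dimers were applied to custom Agilent 4×180K protein-binding microarrays whose double-stranded probes carried direct-repeat seeds, single-nucleotide variants, half-site ablations and random human genomic background sequences in 34-nt variable regions. Incubation lasted 1 h. Binding z-scores were computed against the random background probes from regression-normalized fluorescence.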

[2] = system: LXRa:RXRa (NR concentration 270 nM, RXRa partner concentration 90 nM)
Procedure, shortened: as §1

[3] = system: LXRa homodimer (NR concentration 270 nM)
Procedure, shortened: as §1

[4] = system: LXRb:RXRa (NR concentration 270 nM, RXRa partner concentration 90 nM)
Procedure, shortened: as §1

[5] = system: LXRb homodimer (NR concentration 270 nM)
Procedure, shortened: as §1

[6] = system: PPARa:RXRa (NR concentration 270 nM, RXRa partner concentration 90 nM)
Procedure, shortened: as §1

[7] = system: PPARg:RXRa (NR concentration 180 nM, RXRa partner concentration 90 nM)
Procedure, shortened: as §1

[8] = system: PPARg:RXRa 270nM:90nM, anti-RXR (NR concentration 270 nM, RXRa partner concentration 90 nM)
Procedure, shortened: as §1

[9] = system: PPARg:RXRa 30nM:10nM, anti-RXR (NR concentration 30 nM, RXRa partner concentration 10 nM)
Procedure, shortened: as §1

[10] = system: PPARg:RXRa 90nM:30nM, anti-RXR (NR concentration 90 nM, RXRa partner concentration 30 nM)
Procedure, shortened: as §1

[11] = system: PPARg:RXRa DBDmut IVT, anti-RXR (DBD mutation: RXRa K156A/R161A, NR concentration 270 nM, RXRa partner concentration 90 nM)
Procedure, shortened: as §1

[12] = system: PPARg:RXRa IVT, anti-PPARg (NR concentration 270 nM, RXRa partner concentration 90 nM)
Procedure, shortened: as §1

[13] = system: PPARg DBDmut:RXRa IVT, anti-PPARg (DBD mutation: PPARg1 K132A/R137A, NR concentration 270 nM, RXRa partner concentration 90 nM)
Procedure, shortened: as §1

[14] = system: PPARg DBDmut IVT, anti-PPARg (DBD mutation: PPARg1 K132A/R137A, NR concentration 270 nM)
Procedure, shortened: as §1

[15] = system: PPARg homodimer (NR concentration 180 nM)
Procedure, shortened: as §1

[16] = system: PXR:RXRa (NR concentration 270 nM, RXRa partner concentration 90 nM)
Procedure, shortened: as §1

[17] = system: PXR homodimer (NR concentration 270 nM)
Procedure, shortened: as §1

[18] = system: RARa:RXR (NR concentration 270 nM, RXRa partner concentration 90 nM)
Procedure, shortened: as §1

[19] = system: RARa homodimer (NR concentration 270 nM)
Procedure, shortened: as §1

[20] = system: RARb:RXRa (NR concentration 270 nM, RXRa partner concentration 90 nM)
Procedure, shortened: as §1

Sequence | PBM binding z-score [1] | PBM binding z-score [2] | PBM binding z-score [3] | PBM binding z-score [4] | PBM binding z-score [5] | PBM binding z-score [6] | PBM binding z-score [7] | PBM binding z-score [8] | PBM binding z-score [9] | PBM binding z-score [10] | PBM binding z-score [11] | PBM binding z-score [12] | PBM binding z-score [13] | PBM binding z-score [14] | PBM binding z-score [15] | PBM binding z-score [16] | PBM binding z-score [17] | PBM binding z-score [18] | PBM binding z-score [19] | PBM binding z-score [20]
CAAACTAGGTCAAAAGTCAAAGTCGAGCCAACCA | 4.73 | 3.95 | 0.814 | 2.97 | 0.644 | 6.39 | 11.9 | 9.92 | 9.77 | 11 | 8.48 | 8.18 | 0.975 | 1.19 | 1.78 | 2.68 | -0.0368 | 4.56 | 0.778 | 3.78
GCTTCTAGGTCAGGTTGGTCAGCTAACGGGTACG | 1.94 | 1.19 | -0.092 | 1.17 | 1.34 | 2.57 | 3.16 | 3.17 | 0.647 | 2.22 | 6.57 | 5.9 | 1.46 | 0.392 | 1.61 | 0.562 | 0.241 | 1.26 | 0.169 | 3.53
GCTTACGGTTCAAAGGTTATAGCATGAATAGAAT | 4.43 | 4.34 | 0.505 | 4.04 | -0.0859 | 5.44 | 4.71 | 5.6 | 2.92 | 5.08 | -0.685 | 0.999 | 0.711 | 0.999 | 0.99 | 4.71 | 0.601 | 6.22 | 0.458 | 2.33
ACTAGCAGGCCAAGTTTGGGTTACTCAAACAAAG | -0.336 | -0.429 | -0.394 | -0.296 | -0.552 | -0.051 | -0.32 | -0.325 | -0.354 | -0.657 | 0.764 | 0.439 | -1.56 | -0.888 | -0.611 | -0.324 | -0.543 | 0.00564 | -0.953 | 0.389
CGTCAAAGTTCAAGGTAACATAACAGAAAGCAGC | 6.08 | 5.39 | 2.7 | 3.37 | 1.22 | 4.67 | 4.56 | 5.16 | 2.16 | 3.9 | 0.0346 | 2.06 | 0.987 | 0.494 | 2.78 | 4.26 | 2.87 | 3.65 | 1.23 | 5.13
ATATGTTGGTTAGCTGGGGTCATTCAGACTAGGC | 3.89 | 4.15 | 2.39 | 4.32 | 1.69 | 4.26 | 1.3 | 2.46 | 0.784 | 1.8 | 0.909 | 1.74 | 0.767 | 1.26 | 2.8 | 5.64 | 3.66 | 5.26 | 1.53 | 2.72
CATAAAGGGTCAGCTAGGCCAGAGTAGGGACGGC | 5.38 | 3.9 | 0.537 | 2.74 | 0.607 | 4.71 | 4.17 | 3.83 | 1.06 | 2.82 | 1.58 | 2.9 | 0.703 | 0.0542 | 2.26 | 2.18 | -0.269 | 3.32 | 0.796 | 4.9
AATACAGGGTCACTAGGCCAGAGGAGGTACGAAT | 5.85 | 4.93 | 0.963 | 3.62 | 1.31 | 5.54 | 8.18 | 6.63 | 3.82 | 5.65 | 3.99 | 5.89 | 1.86 | 1.11 | 2.18 | 2.95 | 0.559 | 4.12 | 0.96 | 4.17
ACTCGGAGGACAAAGGTCAGTGCTACGCCAGTGA | 3.58 | 3.67 | 1.45 | 2.94 | 0.443 | 4.64 | 6.76 | 6.58 | 5.31 | 7.31 | 0.807 | 3.58 | 1.11 | -0.05 | 3.66 | 3.7 | 0.26 | 4.7 | 1.27 | 4.5
TCATATATGTAAAGGTGAAAGTCGAACGATATGA | 0.775 | 1.41 | -0.143 | 1.2 | -0.14 | 2.68 | 2.6 | 3.13 | 3.73 | 3.47 | 1.83 | 1.99 | 1.26 | 0.868 | 0.62 | 0.981 | -0.319 | 1.78 | 0.741 | 1.96
TCGAGTAGGTTAGTCGGGGCTTTCAGCCAACATA | -0.154 | -0.116 | -0.783 | -0.0101 | -1.08 | 0.158 | -0.922 | 0.148 | 0.909 | 0.595 | 1.86 | 0.952 | -1.71 | -1.29 | -0.983 | -0.467 | -0.898 | -0.14 | -1.19 | 0.0518
ATCGAAAGGTCGACGAGGTGAGTATACACCGTTT | 4.62 | 3.32 | -0.0538 | 2.73 | 0.533 | 4.52 | 2.85 | 3.18 | 1.02 | 2.34 | 0.442 | 1.82 | 0.853 | 1.45 | 1.32 | 3.15 | 0.642 | 4.09 | 1.19 | 3.73
GGAGCGAGGGCAAAGTTGATAGCATCTGTCGACG | 0.977 | 0.574 | -0.435 | 0.182 | -0.792 | 2.54 | 3.16 | 4.11 | 2.37 | 3.6 | 0.739 | 1.35 | -0.304 | -0.838 | -0.183 | 0.839 | -0.0464 | 1.21 | -0.259 | 2.14
TCAGACAGGTGAGGGTAACTCAGGTACGCAGTCG | 0.261 | 1.36 | -0.144 | 0.561 | -0.273 | 0.983 | 0.558 | 1.46 | 3.02 | 2.23 | 2.09 | 1.08 | 0.134 | -0.531 | 0.237 | 0.408 | -0.0185 | 0.722 | -0.208 | 1.02
ACTTACGGGTCAACGTGGTTATAGCACGCGTATA | 6.4 | 4.01 | 0.422 | 3.75 | 0.534 | 5.52 | 5.08 | 5.39 | 1.88 | 4.03 | 3.4 | 3.77 | 1.64 | 1.34 | 2.74 | 3.45 | 0.0483 | 4.28 | 1.23 | 4.02
